Data reported in PubChem BioAssay AID489008 (National Center for Advancing Translational Sciences (NCATS), 2010).
Results filed as inconclusive are left out. Active and inactive are the calls of the source. Calls follow the shape of the dose curve; as a rule, active = well fitted inhibition curve with a large enough effect; inconclusive = small, poorly fitted or top-dose-only effect; inactive = flat fitted curve, though single readings scatter.

Target: Ferritin light chain (Equus caballus) (UniProt P02791)
Sequence (P02791 2-175 limits assumed): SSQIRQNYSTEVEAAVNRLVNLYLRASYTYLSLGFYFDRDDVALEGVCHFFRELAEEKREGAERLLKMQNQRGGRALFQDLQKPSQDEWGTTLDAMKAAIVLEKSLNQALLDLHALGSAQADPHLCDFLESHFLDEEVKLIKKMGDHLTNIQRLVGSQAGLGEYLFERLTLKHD
Assay: Confirmation Assay for Identification of Novel General Anesthetics; also: nearly all actives have a fitted effect of over 40% in size
Settings: apoferritin 1-aminoanthracene fluorescence displacement
Procedure, shortened: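 Competitive displacement of profluorescent 1-aminoanthracene from 10 uM horse-spleen apoferritin in 50% saturated 1-AMA/PBS; 10 min RT, fluorescence Ex 380/Em 535. Normalized to free 1-AMA and complex; four-parameter Hill fit.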
Potency is read from the fitted curve at half-maximal effect.

Potency, active:
Cc1ccc(-c2ccc(=O)n(Cc3ccc(F)cc3)n2)cc1 35.5 µM
COCCCNC(=O)Cn1nc(-c2ccc(C)cc2)ccc1=O 14.1 µM
c1cnc(NC2CCCCCC2)nc1 15.8 µM
CC1CCCC(NC(=O)COC(=O)c2ccc(N(C)C)cc2)C1C (stereo not drawn) 7.08 µM
Cc1ccc(C(=O)COC(=O)c2ccc(Br)o2)cc1C 15.8 µM
O=C1CC(c2ccc(O)cc2)Oc2ccccc21 (stereo not drawn) 15.8 µM
Cc1cc(C)c(C)c(OCC(=O)N2CCCCCC2)c1 17.8 µM
Cc1ccc(NC(=O)COC(=O)CSC(=S)N2CCOCC2)cc1 15.8 µM
Cc1ccc(CCC(=O)Nc2cc(Cl)ccc2Cl)o1 7.94 µM
Cc1nnc(SCc2ccc(F)cc2Cl)s1 22.4 µM
O=C(NC1=NCCS1)C12CC3CC(CC(C3)C1)C2 15.8 µM
CCCNC(=O)OCCC12CC3CC(CC(C3)C1)C2 7.08 µM
CC1CCCC(C)N1C(=O)COc1ccccc1F (stereo not drawn) 17.8 µM
CC1(C)CC(=O)N(Cc2ccccc2)C(=O)C1 8.91 µM
Cc1cc(OC(C)C)c2c(-c3ccccc3)cc(=O)oc2c1 35.5 µM
Cc1ccccc1CSc1nsc(N)n1 17.8 µM
O=C(CCC1CCCCC1)Nc1nccs1 39.8 µM
O=C(NC1CCCCCC1)C(=S)NCc1ccccc1 11.2 µM
CCN(CC)c1cccc(OC2=NS(=O)(=O)c3ccccc32)c1 17.8 µM
CCN(CC)C(=S)SCC(=O)c1ccc(F)cc1 15.8 µM
Cc1ccc(OCC(=O)N2CCCCCCC2)cc1C 35.5 µM
Cc1ccc(OCc2cc(C(=O)N3CCCCCCC3)no2)cc1C 22.4 µM
Fc1ccccc1SCc1nnc(-c2ccccc2Br)o1 15.8 µM
c1cc2c(cc1NC1CCCCCC1)OCO2 8.91 µM
O=C(Cn1sc2ccccc2c1=O)NC12CC3CC(CC(C3)C1)C2 15.8 µM
Cc1ccc(C2=NN(CC(=O)NCCc3ccccc3)C(=O)CC2)cc1 5.19 µM
O=C(Nc1ccc(Br)cc1)N1CCCCCCC1 6.31 µM
Cc1ccc(-c2ccc(=O)n(CC(=O)NC(C)c3ccccc3)n2)cc1 (stereo not drawn) 20 µM
Cc1ccccc1Cn1nnc2sc3c(c2c1=O)CCCC3 15.8 µM
Oc1cccc(Oc2ncc(C(F)(F)F)cc2Cl)c1 7.94 µM
Nc1nc(SCc2ccc(Cl)cc2)ns1 12.6 µM
COc1ccc(C2=Nn3c(nnc3-c3ccc(OC)cc3)SC2)cc1 22.4 µM
CNc1nc(C23CC4CC(CC(C4)C2)C3)cs1 15.8 µM
O=C(COC(=O)CC1CC2CCC1C2)Nc1ccc(F)cc1 (stereo not drawn) 20 µM
CC1=CCC2C(=O)N(c3ccc(C)cc3)C(=O)C2C1 (stereo not drawn) 10 µM
O=C(CN1CCCC1)Nc1ccc(OCc2ccccc2)cc1 15.8 µM
CCCn1nnc(NC(=O)COc2ccc(C3CCCCC3)cc2)n1 12.6 µM
Cc1ncsc1CCOC(=O)C12CC3CC(CC(C3)C1)C2 15.8 µM
